Only some compounds are listed: those with a hit (about 2.3% of all), similar ones and a draw of the others.
CHO-K1 Ca ag = M1 agonist counterscreen hit in parental CHO-K1 cells | Fluo-8 calcium fluorescence; scaled to maximal ATP response, vehicle zero | activation, % at 3 µM | 360,000 compounds, 0.48% hits | AID 602248; in the data active means activation above about 15%;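 further: untransfected CHO-K1 host cells lacking M1 receptor as counterscreen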
M1 ag = human M1 muscarinic receptor agonism; P11229; CHO-K1 hM1, Fluo-8 calcium fluorescence, agonist mode; 0% DMSO, 100% acetylcholine EC100; activation, % at 3 µM; 360,000 compounds, 0.33% hits; AID 588814;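 active means activation above the run's mean compound activation plus 3 SD, cut at about 16% in these data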;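 further: peak over basal fluorescence ratio within a 140 s kinetic read after compound addition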
Target sequence (P11229 whole entry, looked up): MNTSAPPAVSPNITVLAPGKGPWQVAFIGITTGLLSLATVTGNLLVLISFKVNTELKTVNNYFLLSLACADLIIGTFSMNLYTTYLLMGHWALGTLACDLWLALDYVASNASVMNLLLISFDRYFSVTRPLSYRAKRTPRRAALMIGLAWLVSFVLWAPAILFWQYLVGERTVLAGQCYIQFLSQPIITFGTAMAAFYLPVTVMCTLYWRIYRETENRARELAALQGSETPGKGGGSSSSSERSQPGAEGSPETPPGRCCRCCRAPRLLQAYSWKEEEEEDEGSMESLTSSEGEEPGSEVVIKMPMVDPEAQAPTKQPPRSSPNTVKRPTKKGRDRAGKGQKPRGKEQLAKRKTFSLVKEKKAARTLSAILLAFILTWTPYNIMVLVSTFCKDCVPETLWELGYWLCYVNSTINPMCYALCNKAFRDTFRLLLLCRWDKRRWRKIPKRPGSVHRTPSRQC
CHO-K1 Ca antag = counter-screen for M1 antagonists: effect in parental CHO-K1 cells | ATP-induced calcium, Fluo-8 fluorescence | inhibition, % at 3 µM | 360,000 compounds, 0.6% hits;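 active means inhibition above a per-plate cutoff, the plate's mean sample inhibition plus 3 SD, cut at about 24% in these data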
CHO-K1 Ca PAM = nonselective activator or artifact in parental CHO-K1 calcium assay; ATP EC20, Fluo-8 calcium fluorescence; 0% at ATP EC20, 100% at ATP max; activation, % at 3 µM; 360,000 compounds, 0.02% hits;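 active means activation above the run cutoff, the mean activation of all test compounds plus 3 SD, cut at about 40% in these data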;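 further: peak over basal fluorescence ratio in a 140 s read after ATP addition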
CHRM1 PAM = human CHRM1 positive allosteric modulation; 360,000 compounds, 0.088% hits; activation, % at 3 µM; CHO-K1 hM1, Fluo-8 calcium fluorescence, ACh EC20; 0% = ACh EC20, 100% = maximal ACh; in the data active means activation above about 19%, passing the limit was not always enough
M1 antag = human CHRM1 antagonism. P11229. CHO-K1 hM1, Fluo-8 calcium fluorescence, ACh EC80 antagonist. inhibition, % at 3 µM. 360,000 compounds, 1.3% hits;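 active means percent inhibition above its own plate's cutoff, namely the mean of that plate's compound wells plus 3 SD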;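 further: peak over basal fluorescence ratio during 140 s after agonist addition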
A number is an active result; 0 = inactive.

SMILES | CHO-K1 Ca ag | M1 ag | CHO-K1 Ca antag | CHO-K1 Ca PAM | CHRM1 PAM | M1 antag
C[n+]1c(-c2ccccc2)cc2c(=Cc3ccccc3)c3ccccc3n21 | 0 | 0 | 0 | 0 | 0 | 45.7
CC(C)CC(NS(=O)(=O)OCC(Cl)(Cl)Cl)c1ccccc1 (stereo not drawn) | 0 | 0 | 0 | 0 | 0 | 35
CCc1cc2c(COC(=O)c3cccc(S(C)(=O)=O)c3)cc(=O)oc2cc1O | 0 | 0 | 0 | 0 | 0 | 0
S=C(NCc1ccco1)N1CCN(C(c2ccccc2)c2ccccc2)CC1 | 0 | 0 | 0 | 0 | 0 | 17.9
CCN(CC)c1ccc(/C=C2\C(=O)c3ccc(C(=O)O)cc3C2=O)cc1 | 38 | 126 | 0 | 0 | 0 | 62
CN(c1cccc(NC(=O)c2ccc(N(C)S(=O)(=O)c3ccccc3)cc2)c1)S(C)(=O)=O | 16 | 0 | 24 | 0 | 0 | 28
O=C(CCCn1ncn2c(cc3occc32)c1=O)NCc1ccccc1F | 0 | 0 | 0 | 0 | 0 | 0
COc1cc(C(=O)Nc2ccc3c(c2)CCCN3C(=O)c2ccco2)c([N+](=O)[O-])cc1OC | 0 | 0 | 0 | 0 | 0 | 0
COc1ccc(C(=O)/C=C/c2ccccc2)c(OC)c1 | 0 | 0 | 0 | 0 | 0 | 0
O=C1[C@H]2[C@@H](c3ccc(F)cc3)N3C(=O)N(c4cccc(Br)c4)C(=O)[C@@]3(Cc3ccc(Cl)cc3)[C@H]2C(=O)N1C1CCCCC1 | 0 | 0 | 0 | 0 | 27 | 0
CCCn1c(N)c(NCCN2CCOCC2)c(=O)n(CC(=O)NCc2ccccc2)c1=O | 0 | 0 | 0 | 0 | 0 | 0
CCc1ccc(NC(=O)c2cc(S(=O)(=O)N3CCCC3)c[nH]2)cc1 | 0 | 0 | 0 | 0 | 0 | 0
CC[N+](CC)(CC#Cc1ccccc1)CC#Cc1ccccc1 | 0 | 0 | 0 | 0 | 0 | 42
O=C(c1cc(S(=O)(=O)NCc2ccco2)ccc1Br)N1CCOCC1 | 0 | 0 | 0 | 0 | 0 | 0
CC(C)c1ccc(NC(=O)[C@@H](C)NC(=O)[C@@H]2Cc3ccccc3CN2)cc1 | 0 | 0 | 0 | 0 | 0 | 37
CO/N=C/c1ccc(Sc2ccccc2)c([N+](=O)[O-])c1 | 0 | 0 | 25 | 0 | 0 | 0
O=C(CCNC(=O)c1ccc(Br)cc1)NNC(=O)c1ccccc1O | 0 | 0 | 0 | 0 | 0 | 0
C/C(=N/OC(=O)c1c(-c2c(Cl)cccc2Cl)noc1C)c1cnccn1 | 0 | 0 | 0 | 0 | 0 | 77
O=C1CC(c2ccccc2)CC(O)=C1C=NCCN1CCNCC1 (stereo not drawn) | 0 | 0 | 0 | 0 | 0 | 25
COc1cc(/C=C2\SC(=S)N(NC(=O)c3ccc(O)c(OC)c3)C2=O)ccc1O | 17 | 27 | 0 | 0 | 0 | 0
O=C1N[C@@H](c2ccccc2)COC(=O)[C@@H](Cc2ccc(F)cc2)CC/C=C/C[C@H]1CC(=O)N(CCO)Cc1ccccc1 | 0 | 0 | 0 | 0 | 0 | 28.1
CCCCNC(=O)CSc1nc2cc3c(cc2c(=O)n1Cc1ccco1)OCO3 | 0 | 0 | 0 | 0 | 0 | 0
C[C@H](NC(=O)c1nc[nH]c1C(=O)NCc1ccc(CNC(=O)OC(C)(C)C)cc1)C(=O)OCc1ccccc1 | 0 | 0 | 0 | 0 | 0 | 44.5
COc1cc(-c2cc3nc4ccccc4n3c(N)c2C#N)cc(OC)c1OC | 0 | 0 | 0 | 0 | 0 | 37
COc1ccc(OC)c(NC(=O)CCN2C(=O)c3ccccc3C2=O)c1 | 0 | 0 | 0 | 0 | 0 | 0
SMILES | CHO-K1 Ca ag | M1 ag | CHO-K1 Ca antag | CHO-K1 Ca PAM | CHRM1 PAM | M1 antag
CCCCc1ccc(NC(=O)CSc2nc(=O)n(CCN(C)C)c3c2CCC3)cc1 | 0 | 0 | 0 | 0 | 0 | 0
O=C(CN1CCCCC1)N1N=C(c2cccs2)CC1c1cccs1 (stereo not drawn) | 0 | 0 | 0 | 0 | 0 | 97
COc1ccc(Cn2ccnc2)cc1Br | 0 | 0 | 0 | 0 | 0 | 0
Cc1ccc(C(=O)N(C)c2ccc(OCC(=O)N3c4ccc(C)cc4C4CN(C)CCC43)cc2)cc1 (stereo not drawn) | 0 | 0 | 0 | 0 | 0 | 22.6
CNc1ncc(Cc2ccccc2)s1 | 0 | 0 | 24 | 0 | 0 | 0
CCOC(=O)c1oc2c(O)c(O)ccc2c(=O)c1-c1nncn1-c1ccccc1 | 0 | 0 | 0 | 0 | 0 | 0
c1ccc(C[n+]2ccc3ccccc3c2)cc1 | 0 | 0 | 0 | 0 | 0 | 0
CCN(CC(=O)Nc1ccc(N2CCOCC2)cc1)CC(=O)NC(C)(C)C | 0 | 0 | 0 | 0 | 0 | 0
COC(=O)c1cc(OC)c(OC)cc1NC(=O)c1ccc(OC)cc1 | 20 | 0 | 26 | 0 | 0 | 0
Nc1cc(N)nc(SCCOc2ccccc2)n1 | 0 | 0 | 0 | 0 | 0 | 0
CCOC(=O)CSc1ccc2nnc(-c3ccccc3)n2n1 | 0 | 0 | 26 | 0 | 0 | 0
OCC1(CCOc2ccccc2)CCN(CC2=Cc3cc(Cl)ccc3OC2)CC1 | 0 | 0 | 0 | 0 | 0 | 39
COc1ccc(CN2CCN(C(=O)CCC(=O)Nc3nnc(C(F)(F)F)s3)CC2)cc1F | 0 | 0 | 0 | 0 | 0 | 0
COc1ccc(C(=O)NCC(c2cccs2)N2CCc3ccccc32)c(OC)c1 (stereo not drawn) | 0 | 0 | 0 | 57.6 | 0 | 0
CCn1ccnc1CNC(=O)c1ccc2oc(C(C)C)nc2c1 | 0 | 0 | 0 | 0 | 0 | 57
O=C1CC(c2cccs2)CC2=C1C(c1ccccc1)n1ncnc1N2 (stereo not drawn) | 0 | 0 | 0 | 0 | 0 | 0
S=C(NCCc1ccccn1)Nc1cccc(Cl)c1 | 0 | 0 | 0 | 0 | 0 | 0
O=C(NCCc1ccccc1)C(=O)c1cn(CC(=O)N2CCCC2)c2ccccc12 | 0 | 0 | 24 | 0 | 0 | 0
CCOC(=O)c1c(CSc2cccs2)n(C)c2cc(Br)c(O)c(CN(C)C)c12 | 0 | 0 | 0 | 0 | 0 | 0
Cc1c(C(=O)NCc2ccc(Cl)c(Cl)c2)sc(=O)n1Cc1ccc(S(=O)(=O)N(C)C)cc1 | 0 | 0 | 0 | 0 | 0 | 0
CCOC(=O)CCCCCCCCC(=O)Nc1ccc(-n2[nH]c(=O)cc2C)cc1 | 0 | 20 | 0 | 0 | 0 | 0
Cc1[nH]c(=O)[nH]c(=O)c1S(=O)(=O)N(CC(C)C)CC(C)C | 0 | 0 | 0 | 0 | 0 | 0
Cc1nc2c(o1)CCc1ccccc1C2N1CCN(C)CC1 (stereo not drawn) | 0 | 0 | 0 | 0 | 0 | 99.4
O=C(CCSCc1cccc(Cl)c1)NCCc1ccccc1 | 0 | 0 | 0 | 0 | 0 | 0
Cc1ccc(COc2ccsc2C(=O)O)cc1 | 15.1 | 0 | 0 | 0 | 0 | 0
SMILES | CHO-K1 Ca ag | M1 ag | CHO-K1 Ca antag | CHO-K1 Ca PAM | CHRM1 PAM | M1 antag
CN(C)CCC(O)(c1ccccc1)c1ccccc1 | 0 | 0 | 0 | 0 | 0 | 66.6
CCN(C(=O)CO/N=C/c1ccc(OC)cc1OC)c1c(N)n(Cc2ccccc2)c(=O)[nH]c1=O | 0 | 0 | 0 | 0 | 0 | 0
NC(=O)COC(=O)C1c2ccccc2Oc2ccccc21 | 0 | 0 | 0 | 0 | 0 | 0
Cc1ccc(Oc2ccc(OCC(=O)Nc3ccncc3)cc2)cc1 | 0 | 0 | 0 | 0 | 0 | 40
COC(=O)c1ccc(CN2C(=O)NC(CC(C)C)C2=O)cc1 (stereo not drawn) | 0 | 0 | 0 | 0 | 0 | 0
COc1ccccc1NC(=O)C(=O)NCc1ccncc1 | 0 | 0 | 25 | 0 | 0 | 0
